# In the library only some 2.7% were active in any assay of this set; here they are far more common.
# Peg3 prom inh: Peg3 promoter activity inhibition; HeLa PEG-Prom luciferase reporter, luminescence, overnight; 1.7% of 360,000 active; inhibition, % at 20 µM;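 active means inhibition of at least 50% at 20 µM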
# TRPM1 prom inh: inhibitors of MITF-driven TRPM1 promoter in melanoma cells; SK-MEL-5 TRPM1 promoter luciferase, 24 h; inhibition, % at 12.5 µM; 0.83% of 330,000 active; AID 488899;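 active means mean inhibition across replicates of 60% or more, whatever share of single replicates reaches that level; inconclusive means some that reach 60%, reason not given; inactive means mean inhibition across replicates below 60%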
# Shn3 inh set2: Schnurri-3 reporter inhibition in Clone20 osteoblasts; Clone20 osteoblast Shn3 3'UTR firefly luciferase, 24 h; inhibition, % at 12.5 µM; 0.52% of 360,000 active;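 active means mean inhibition of at least 75% with every replicate also reaching 75%; inconclusive means mean inhibition at least 75% but some replicate below; inactive means mean inhibition below 75%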;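 further: 0% = median of neutral control wells and 100% = pilot-screen positive control compound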
# CF NFkB inh: blocks PAF-induced NF-kB reporter in cystic fibrosis cells | AID 588850 | 0.86% of 360,000 active | inhibition, % at 5 µM | KKLEB NF-kB-GFP reporter, GFP fluorescence overnight;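 active means at least 50% inhibition at 5 µM, scaled per plate between neutral and stimulator controls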;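 further: PAF is a Pseudomonas aeruginosa culture filtrate used as stimulus; plate controls were PAF-stimulated DMSO wells for no effect and unstimulated DMSO wells for full effect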
# HIF-2a block: blocks HIF-2a reporter activity | AID 624352 | 786-0 RCC cells HIF-2a reporter, luciferase luminescence, overnight | inhibition, % at 18.8 µM | 0.72% of 360,000 active;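 active means inhibition of the luminescence signal of 40% or more relative to plate controls, in a single-dose primary screen at 18.75 µM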
# KKLEB cytotox: counter-screen for CF NF-kB inhibitors: cytotoxicity. KKLEB CF airway cells viability, ATPlite luminescence, overnight; hits give low values; cells stimulated with P. aeruginosa culture filtrate. activity change (cytotoxicity), % at 5 µM. 0.36% of 360,000 active;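 active means corrected activity change at or below -50% at 5 µM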
# * marks the source's active call; other numbers are inactive results; ? = inconclusive; . = no result shown.
SMILES,Peg3 prom inh,TRPM1 prom inh,Shn3 inh set2,CF NFkB inh,HIF-2a block,KKLEB cytotox
CC(C)(C)c1ccc(C(=O)N2CCN(Cc3ccccc3)CC2)cc1,6,.,-5,18,-14,-4
COC(=O)c1ccc(CNCC(O)COc2ccc(-c3ccccc3)cc2)cc1 (configuration not stated),-16,-11,4,-5,-7,-7
CC(=O)NC(CC(=O)OCC(=O)NCCc1ccccc1)c1ccccc1 (configuration not stated),-1,4,3,-9,4,-3
COc1ccc(CCNCCN2CCOCC2)cc1,13,4,8,4,12,-6
CCOc1ccc2[nH]c3c(N4CCN(C(=O)c5ccco5)CC4)ncnc3c2c1,32,.,14,-31,23,12
CCCCCCc1cc2cc(S(=O)(=O)c3ccc(F)c(Cl)c3)c(=O)oc2cc1O,49,21,9,60*,21,-72*
COc1ccc(CCN(C)CC(O)COc2ccc(C(C)=O)cc2OC)cc1OC (configuration not stated),6,13,-2,10,21,-18
COc1ccc(N/C=C\C(=O)c2ccc3ccccc3c2)cc1,-185,-87,-97,8,-204,-9
Cn1cc(/C=C2/SC(=O)N(CC(=O)Nc3ccc4c(c3)OCO4)C2=O)c2ccccc21,17,7,32,58*,-9,-66*
CN(C)CCCN(C(=O)c1cc(-c2cccs2)nc2ccccc12)c1nc2c(F)cccc2s1,71*,53,4,31,8,-21
Cc1ccc(CNC(=O)CNC(=O)[C@@H]2Cc3ccccc3CN2C(=O)OC(C)(C)C)cc1,6,-6,0,-15,3,6
CCOc1ccc(/C=C/c2c([N+](=O)[O-])c(=O)n(C)c(=O)n2C)cc1,4,16,-17,9,25,14
N#Cc1c(NC(=O)CSC2=NCCS2)sc2c1CCCC2,-71,-24,-3,7,-84,-6
S=C1c2ccccc2CN1c1ccccc1,-125,-37,-30,-10,-146,12
Cc1ccc(O)c(NC(=O)c2ccc3c(c2)C(=O)N(Cc2cccnc2)C3=O)c1,-17,-5,-13,-9,-108,12
CCc1ccc(NC(=S)N2CCN(c3cccc(OC)c3)CC2)cc1,20,1,26,11,1,-1
COC(=O)CSc1nc(N)c2c3c(sc2n1)C(c1ccccc1)SC(c1ccccc1)C3 (configuration not stated),47,47,20,-44,88*,14
CC(CCc1ccccc1)NC(=O)CNC(=O)c1cccs1 (configuration not stated),-8,4,0,-16,6,3
Cc1cc(Cl)c(S(=O)(=O)N2CCCCCC2)cc1OCC(=O)NC1CCCCC1,8,17,16,9,15,9
Cc1ccc(NC(=O)COc2cccc(-n3cnnn3)c2)cc1S(=O)(=O)N1CCOCC1,3,5,0,-40,12,0
COc1ccccc1-c1nnc(SCC(=O)Nc2ccc(N3CCOCC3)cc2)n1C,-8,14,-10,3,1,17
CCN(CC)S(=O)(=O)c1ccc2c(c1)c(=O)c(C(=O)N1CCN(c3ccccn3)CC1)cn2C,16,2,-7,9,4,-3
Cc1ccc(S(=O)(=O)N2CCN(c3ncnc4sccc34)CC2)cc1,26,20,87*,-2,19,-16
CC(NC(=O)C12CC3CC(CC(C3)C1)C2)C(=O)NN=Cc1ccc([N+](=O)[O-])o1 (configuration not stated),18,62*,17,14,-19,-6
CSc1ccc(NC(=O)NCCCN2CCC(Cc3ccccc3)CC2)cc1,66*,0,-49,0,7,-6
SMILES,Peg3 prom inh,TRPM1 prom inh,Shn3 inh set2,CF NFkB inh,HIF-2a block,KKLEB cytotox
COc1ccc(/C=N/Nc2nnc(-c3ncc[nH]3)c3ccccc23)cc1,-36,-56,-76,-3,-36,-23
CC[C@]12c3[nH]c4ccc(OC)cc4c3CCN1C(=O)C(CC(=O)NCC13CC4CC(CC(C4)C1)C3)C[C@@H]2C(=O)N1CCN(C(=O)c2ccco2)CC1 (some centres not stated),14,11,19,10,-3,-5
OCCNc1c2ccccc2nc2c(F)c(F)c(F)c(F)c12,101*,81*,-23,9,97*,-8
O=C1N=c2ccccc2=C1c1sc(=S)n(-c2ccc(O)cc2)c1O,20,19,-2,21,20,-16
O=C(CCC(=O)Nc1ccc(Cl)cc1Cl)N/N=C/c1ccc([N+](=O)[O-])o1,57*,.,26,-14,-28,8
CN(Cc1ccccc1)C(=O)c1ccc(Nc2nc(C(N)Cc3ccc(C(F)(F)F)cc3)cs2)nc1 (configuration not stated),95*,.,25,29,-5,-20
CCn1cc(C(=O)NCc2ccccc2)c(=O)c2cc(F)c(N3CCN(C(=O)c4ccco4)CC3)cc21,68*,46,52,7,15,10
O=C(c1ccc(Cl)c(S(=O)(=O)N2CCc3ccccc32)c1)N1CCN(c2ccccc2O)CC1,69*,39,40,-4,11,-14
Cc1nc([N+](=O)[O-])c(Br)n1CC(=O)c1ccc2ccccc2c1,47,34,95*,64*,11,-52*
O=C(Nc1nc(-c2ccccc2)cs1)c1ccc2c(c1)S(=O)(=O)c1ccccc1C2=O,25,-5,31,50,14,-57*
COC(=O)c1cc(-c2ccc(OC)c(OC)c2)c2c(=O)[nH]c(=O)n(C)c2n1,5,-4,16,19,20,-2
O=C1C2C(c3ccccc3)CC=CC2[C@H](c2ccoc2)N1Cc1ccccc1 (some centres not stated),27,0,-4,8,10,17
CCc1cccc(NC(=O)CSC2=NS(=O)(=O)c3ccccc32)c1,68*,55,-26,-8,-30,35
Cc1cccc(CN2C(=O)/C(=C\c3ccc(C(=O)NCCCN4CCN(C)CC4)cc3)Oc3ccccc32)c1,87*,94*,12,5,3,-28
Cc1sc2ncnc(Nc3ccc(O)cc3)c2c1C,-10,-2,9,10,-17,3
Cc1ccc(-n2c3nc(=O)[nH]c(=O)c-3cc3cc([N+](=O)[O-])ccc32)cc1C,74*,43,-11,-3,29,-15
CC1CCN(C(=O)COC(=O)c2ccc3c(c2)C(=O)N(Cc2ccco2)C3=O)CC1,0,-3,-5,7,-3,-16
Cc1ccc(NC2=CC(=O)C(=O)c3ccccc32)cc1,-137,95*,5,59*,-47,-29
Nc1ccc(OC(=O)Nc2ccc(O)cc2)cc1,14,45,14,2,77*,1
O=C(CCl)Nc1cccc(Oc2ccccc2)c1,12,66*,-11,-38,18,-24
CN(C)S(=O)(=O)c1ccc(Cl)c(C(=O)NNC(=O)Cn2ccc(C(F)(F)F)n2)c1,-4,-2,-15,9,10,-9

# Screening data as filed in PubChem BioAssay.
